GLP1R inv ag: GLP-1 receptor (human) inverse agonism. P43220. AID 624417. HEK293 GLP-1R CRE-luciferase, luminescence, 24 h; GLP-1R form is constitutively active. Potency, µM (top dose mostly 38.3 µM), inactives show at the top dose activity change, negative = inhibition, actives largely listed as inhibitors. 410,000 compounds, 1.6% hits; also: % is scaled to controls: 0 for no effect and ±100 for the full control effect; nearly all actives have a fitted effect of over 55% in size
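HEK293 cells stably co-expressing constitutively active GLP-1R and a cAMP-responsive luciferase reporter were seeded in DMEM with 10% Nu serum, given compounds after 12 h, and incubated 24 h at 37 deg C. Luminescence was then read.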
12-LOX inh: ALOX12 (human) lipoxygenase inhibition; P18054; Potency, µM (titrated, usually from 108 µM), for inactives: at the highest dose activity change, negative = inhibition, actives largely listed as inhibitors; AID 1671190; purified 12hLO, xylenol orange hydroperoxide absorbance; 580,000 compounds, 1.1% hits; also: % is scaled to controls: 0 for no effect and ±100 for the full control effect
Target sequence (P18054 whole entry, looked up): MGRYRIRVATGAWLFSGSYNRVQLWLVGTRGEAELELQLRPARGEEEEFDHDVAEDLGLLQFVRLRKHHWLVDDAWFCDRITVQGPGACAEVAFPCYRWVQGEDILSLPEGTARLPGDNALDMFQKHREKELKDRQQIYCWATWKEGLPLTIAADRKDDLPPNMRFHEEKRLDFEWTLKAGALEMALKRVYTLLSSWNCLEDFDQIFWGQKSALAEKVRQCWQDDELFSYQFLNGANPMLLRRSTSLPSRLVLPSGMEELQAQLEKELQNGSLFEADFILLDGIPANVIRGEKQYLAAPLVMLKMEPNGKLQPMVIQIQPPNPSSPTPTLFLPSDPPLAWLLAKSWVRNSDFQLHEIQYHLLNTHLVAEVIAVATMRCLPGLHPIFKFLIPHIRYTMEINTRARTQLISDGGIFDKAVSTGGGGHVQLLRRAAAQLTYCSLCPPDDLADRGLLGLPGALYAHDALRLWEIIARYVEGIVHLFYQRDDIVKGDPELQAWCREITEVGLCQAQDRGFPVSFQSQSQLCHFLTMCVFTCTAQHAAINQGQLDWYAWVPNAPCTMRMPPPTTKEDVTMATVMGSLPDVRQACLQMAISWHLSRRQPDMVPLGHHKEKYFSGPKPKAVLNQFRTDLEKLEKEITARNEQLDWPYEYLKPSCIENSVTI
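Hydroperoxide product was detected by ferrous iron/xylenol orange as the 573 to 405 nm absorbance ratio. Arachidonic acid at 40 uM (final) was turned over for 30 min at room temperature by 150 nM human 12hLO, pH 7.0 Hepes buffer, after 15 min compound preincubation.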
GRP78 ERSR act: inducers of ER stress response in human glioma cells; U87-MG GRP78 promoter luciferase reporter, 16 h; 420,000 compounds, 0.02% hits; Potency, µM, inactives show at the highest dose activation, hits mostly activators; AID 602332; also: series mostly up to about 76 µM; % of control where 0% means no effect; nearly all actives have a fitted effect of over 35% in size
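ERSR induction read as luciferase luminescence (Bright-Glo, 10 min at room temperature) in stably transfected human U87-MG glioma cells exposed to compounds for 16 h, using GRP78 as sensor.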
PTHR1 ag: PTHR1 (human) receptor agonism; Potency, µM (series often up to 115 µM), inactives show at the top dose activation, most hits filed as activators; 410,000 compounds, 0.075% hits; HEK293 GP2 PTHR1 cells, GloSensor cAMP luminescence, 1 h; AID 743266; Q03431; also: nearly all actives have a fitted effect of over 55% in size
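HEK-293-derived GP2 cells expressing PTHR1 and a GloSensor cAMP reporter, 3,000/well, plated overnight, given luciferin plus IBMX (each 0.5 mM as added) for 1 h at 37 °C, then compound for 1 h at 37 °C. Luminescence was read after 15 min at room temperature.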
GLP-1R agonist: GLP-1 receptor (human) agonism; HEK293 GLP-1R CRE-luciferase, luminescence, 4-6 h; cells express a hypersensitive GLP-1R form; Potency, µM (doses to about 45.6 µM), inactives show at the top dose activation, hits mostly activators; P43220; 380,000 compounds, 0.007% hits; also: % of control where 0% means no effect
GLS inhibitor: blocks human kidney-isoform glutaminase activity. O94925. GLS enzymatic activity, qHTS titration. AID 624170. Potency, µM (highest dose often 45.5 µM), for the others: at the top dose activity change, negative = inhibition, actives largely listed as inhibitors. 410,000 compounds, 0.21% hits; also: % is scaled to controls: 0 for no effect and ±100 for the full control effect
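Assay buffer: 45 mM KH2PO4 pH 8.2, 0.02% Tween-20. hKGA acts on L-glutamine (1 mM solution added); product glutamate is reported by an oxidase/peroxidase Amplex Red coupling, with fluorescence taken at baseline and 30 min.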
An asterisk follows results filed as active; [ ] = another dose, or the depositor's remark. This is a sample that favours compounds with a hit; in the whole collection about 2.3% have one here. Calls follow the shape of the dose curve; as a rule, active = well fitted curve in the direction sought with a large enough effect; inconclusive = small, poorly fitted or top-dose-only effect, or another doubt; inactive = no such curve, though single readings can be large; an effect the other way counts as inactive or inconclusive. Potency is read from the fitted curve at half-maximal effect.

Screening CCCCn1nc(C(=O)Nc2cccc(C(F)(F)F)c2)c2ccccc2c1=O returned 12-LOX inh -42.9%.
Screening O=C(CSCc1ccc(F)cc1)NCc1ccc2c(c1)OCO2 returned GLP1R inv ag inconclusive, 12-LOX inh -16.5%, GRP78 ERSR act -3.3%, PTHR1 ag inactive, GLP-1R agonist 3.0% and GLS inhibitor 0.2%.
`O=C(CCNC(=O)c1cccs1)Nc1cc(Cl)ccc1Cl` gave 12-LOX inh 39.6%.
`COc1cc2c(cc1OC)C1=C(C#N)CN(C3CCCCC3)CN1CC2` gave GLP1R inv ag 54.1%, 12-LOX inh 39.8µM*, GRP78 ERSR act 0.0%, PTHR1 ag inactive, GLP-1R agonist 16.3% and GLS inhibitor 11.1%.
For O=C(NCCC1=CCCCC1)c1cc(COc2ccc(F)cc2Cl)on1 the results were GLP1R inv ag 5.01µM*, 12-LOX inh 0.0%, GRP78 ERSR act -1.4%, PTHR1 ag -1.2%, GLP-1R agonist 3.3% and GLS inhibitor -2.1%.
`COc1cccc(C(=O)N2CCC3(CC2)NC(=O)N(c2ccccc2)N3)c1` gave 12-LOX inh 6.31µM*.
CCn1nc(-c2ccc(C)c(S(=O)(=O)NCc3ccccc3C)c2)c2c(c1=O)CCCC2 was read as 12-LOX inh 3.8%.
`CN(C)CCNc1nc2c(c(=O)n(C)c(=O)n2C)n1Cc1ccc(Cl)cc1` gave 12-LOX inh 5.6%.
For COc1ccc(CCC(=O)N2CCN(S(=O)(=O)c3cccc(Cl)c3)CC2)cc1 the results were GLP1R inv ag -29.3%, 12-LOX inh 0.0%, GRP78 ERSR act -4.0%, PTHR1 ag -0.7%, GLP-1R agonist -0.7% and GLS inhibitor -3.6%.
COc1cc(/C=N/NC(=S)Nc2cccc(Cl)c2C)ccc1OCC(=O)N1CC(C)OC(C)C1 (configuration not stated) was read as GLP1R inv ag inconclusive, 12-LOX inh 44.7µM*, GRP78 ERSR act 3.2%, PTHR1 ag -3.2%, GLP-1R agonist -4.8% and GLS inhibitor 27.3%.
CCN(Cc1nc2ccccc2c(=O)[nH]1)C(=O)COc1ccccc1Cc1ccccc1 was read as GLP1R inv ag 12.6µM*, 12-LOX inh -20.1%, GRP78 ERSR act -2.9%, PTHR1 ag -15.9%, GLP-1R agonist 16.5% and GLS inhibitor 6.3%.
`COc1cc(CNC2CCCC2)cc(Cl)c1OCc1ccccc1F` gave GLP1R inv ag 3.55µM*, 12-LOX inh -28.8%, GRP78 ERSR act -2.1%, PTHR1 ag -8.0%, GLP-1R agonist -0.1% and GLS inhibitor 6.9%.
Screening Cc1cccc(OCCCC(=O)N2CCCCCC2)c1C returned GLP1R inv ag 8.91µM*, 12-LOX inh 2.5%, GRP78 ERSR act -0.7%, PTHR1 ag -5.8%, GLP-1R agonist 21.2% and GLS inhibitor -1.4%.
`CSCCC1NC(=O)N(CC(=O)Nc2c(Cl)cc(Cl)cc2Cl)C1=O` (configuration not stated) gave GLP1R inv ag -28.3%, 12-LOX inh inconclusive, GRP78 ERSR act -0.3%, PTHR1 ag -4.7%[57.5 µM], GLP-1R agonist 4.0% and GLS inhibitor inconclusive.
Screening CCOC(=O)c1ccc(N2CCN(c3ccccc3F)CC2)c(NC(=O)Nc2ccccc2)c1 returned GLP1R inv ag 2.51µM*, 12-LOX inh -14.8%, GRP78 ERSR act -4.6%, PTHR1 ag -16.1%, GLP-1R agonist 4.1% and GLS inhibitor -7.1%.
O=C(CNc1cccc2ccccc12)N/N=C/c1ccc(C(=O)O)cc1 was read as GLP1R inv ag 23.9%, 12-LOX inh 3.0%, GRP78 ERSR act 4.3%, PTHR1 ag -70.2%, GLP-1R agonist -12.0% and GLS inhibitor 14.7%.
`CCCC[C@@H]1C=C(C(=O)O)[C@H](c2ccc(Cl)cc2)N1S(=O)(=O)c1ccc(C)cc1` gave GLP1R inv ag inconclusive, 12-LOX inh 0.0%, GRP78 ERSR act -2.0%, PTHR1 ag -18.8%, GLP-1R agonist 3.0% and GLS inhibitor 11.9%.
CCCCc1ccc(NC(=S)Nc2ccc(Cl)c(S(=O)(=O)N(C)C)c2)cc1 was read as GLP1R inv ag inconclusive, 12-LOX inh 44.7µM*, GRP78 ERSR act -0.5%, PTHR1 ag -91.0%, GLP-1R agonist -25.8% and GLS inhibitor 11.5%.
Screening Cc1c(Cl)cccc1NC(=S)NCCc1ccc(Cl)cc1 returned GLP1R inv ag inconclusive, 12-LOX inh 25.1µM*, GRP78 ERSR act -1.5%, PTHR1 ag -27.5%, GLP-1R agonist -1.9% and GLS inhibitor 7.0%.
Screening Fc1ccccc1-c1ccc(CNc2ncn[nH]2)o1 returned 12-LOX inh 6.3%.
`Cc1ccc(-c2cc(C(=O)Nc3ccccn3)c3ccccc3n2)o1` gave GLP1R inv ag -32.7%, 12-LOX inh 6.31µM*, GRP78 ERSR act -5.2%, PTHR1 ag -23.9%, GLP-1R agonist 4.2% and GLS inhibitor 153.7%.
Cc1ccc(S(=O)(=O)NCC2CCC(C(=O)NCC(=O)N(C)Cc3ccccc3)CC2)cc1 (configuration not stated) was read as 12-LOX inh -9.0%.
CCCCCCOc1ccc(CNc2cccc3ccccc23)cc1 was read as 12-LOX inh 4.47µM*.
CN=c1scc(-c2ccccc2F)n1/N=C/c1ccc(O)c(O)c1O was read as GLP1R inv ag -12.4%, 12-LOX inh 35.5µM*, GRP78 ERSR act -8.5%, PTHR1 ag -50.9%, GLP-1R agonist -15.2% and GLS inhibitor -29.5%.
Screening CCC(C)(C)c1ccc(OCCCC[n+]2cccc(C)c2)c(C(C)(C)CC)c1 returned GLP1R inv ag 10µM*, 12-LOX inh inconclusive, GRP78 ERSR act -15.2%, PTHR1 ag -27.1%, GLP-1R agonist 6.4% and GLS inhibitor -26.1%.
COc1ccc(OC)c(-c2nc(C(=O)NC3CCN(Cc4ccccc4)CC3)cc3c2[nH]c2ccccc23)c1 was read as GLP1R inv ag 10µM*, 12-LOX inh -21.9%, GRP78 ERSR act 1.0%, PTHR1 ag -26.7%, GLP-1R agonist 10.9% and GLS inhibitor -4.4%.
For OC(CN1CCCCC1)Cn1c2ccccc2c2cc(Br)ccc21 (configuration not stated) the results were GLP1R inv ag inconclusive, 12-LOX inh 0.0%, GRP78 ERSR act -7.9%, PTHR1 ag -6.8%, GLP-1R agonist -1.7% and GLS inhibitor -3.2%.
For O=C(OCc1nc2ccccc2o1)c1ccc(Cl)c(S(=O)(=O)N2CCCCCC2)c1 the results were 12-LOX inh 4.5%.
`COc1ccc(C(=O)NC(=S)NC(C)C)cc1Br` gave GLP1R inv ag 0.0%, 12-LOX inh 3.98µM*, GRP78 ERSR act 2.9%, PTHR1 ag -9.2%[57.5 µM], GLP-1R agonist 10.4% and GLS inhibitor 12.3%.
